Measurements taken from PubChem BioAssay AID1851 (National Center for Advancing Translational Sciences (NCATS), 2009).
The whole screen tested about 16,000 compounds, of which about 5,700 (36%) were called active. Another 24% or so got no clear call; they are omitted. Some of the results follow. A number with no mark means an inactive call. Calls come from the whole dose curve; as a rule, active = well fitted curve in the direction sought with a large enough effect; inconclusive = small, poorly fitted or top-dose-only effect, or effect the other way; inactive = no such curve, though single readings can be large or run the other way.

Biological target: Cytochrome P450 1A2 (Homo sapiens) (UniProt P05177)
Sequence (P05177 whole entry, looked up): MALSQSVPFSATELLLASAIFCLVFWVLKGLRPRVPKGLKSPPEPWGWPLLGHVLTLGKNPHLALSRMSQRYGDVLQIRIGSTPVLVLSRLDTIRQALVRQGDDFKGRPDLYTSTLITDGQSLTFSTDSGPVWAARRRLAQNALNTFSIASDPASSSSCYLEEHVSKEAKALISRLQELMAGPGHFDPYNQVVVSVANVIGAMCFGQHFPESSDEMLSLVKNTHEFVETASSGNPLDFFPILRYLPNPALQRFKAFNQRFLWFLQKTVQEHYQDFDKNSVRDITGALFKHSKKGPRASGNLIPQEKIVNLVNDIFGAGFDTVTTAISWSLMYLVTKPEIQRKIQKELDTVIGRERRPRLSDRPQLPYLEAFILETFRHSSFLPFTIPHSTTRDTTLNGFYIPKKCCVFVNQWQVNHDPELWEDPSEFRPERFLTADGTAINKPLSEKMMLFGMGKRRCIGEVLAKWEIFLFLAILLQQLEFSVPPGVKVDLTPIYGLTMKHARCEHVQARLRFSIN
Experiment: Cytochrome panel assay with activity outcomes
Conditions: recombinant CYP, pro-luciferin dealkylation, luminescence, p450-cyp1a2; series mostly up to 57.1 µM
% is set by controls: 0 for no effect and ±100 for the full control effect.

| Compound | AC50 | activity, negative = inhibition |
| --- | --- | --- |
| Cc1ccccc1-c1nc(-c2ccc(NC(=O)c3cccs3)cc2)no1 | 14.1 µM (active) |  |
| Cc1ccc(NC(=O)Nc2ncccc2C)cc1 | 3.55 µM (active) |  |
| CCNc1ncc2nc(C)c(=O)n(CCC#N)c2n1 | 12.6 µM (active) |  |
| C[C@H](C(=O)O)c1cccc(Oc2ccccc2)c1 | inactive |  |
| CO[C@@H]1COC(=O)[C@@H](CCSC)NC(=O)C/C=C\[C@@H](C)COC(=O)CCC[C@H]1C |  | 0.608% [at 11.4 µM] |
| Cc1cccc(NC(=S)NNC(=O)c2csc3c2CCCC3)c1 | 8.91 µM (active) |  |
| O=C(Nc1cccc(F)c1)N1CC2(CCN(C(=O)c3cc(C(F)(F)F)cc(C(F)(F)F)c3)CC2)C1 | inactive |  |
| CCOC(=O)Cc1csc(NC(=O)CCCCCN2C(=O)c3ccccc3C2=O)n1 | 1.78 µM (active) |  |
| COc1cccc(Cn2c(=O)cnc3cnc(OCc4ccccc4)nc32)c1 | 12.6 µM (active) |  |
| CCOC(=O)C[C@@H](C(=O)OCC)[C@@H]1CCCCC1=O |  | -6.2% [at 11.4 µM] |
| COc1c(O)cc2c(c1O)[C@@H]1O[C@@H](CO)[C@@H](O)[C@@H](O)[C@@H]1OC2=O | inactive |  |
| Cc1ccc2nc(N3CCN(S(=O)(=O)c4ccc5c(c4)OCCO5)CC3)c(C#N)cc2c1 | inactive |  |
| CCOc1cc(/C=N/NC(=O)COc2cccc(C)c2)ccc1OC(=O)c1cccs1 | 11.2 µM (active) |  |
| CCN1C(=O)[C@H]2[C@H]3[C@H](O)[C@H](O)C/C(=N/O[C@@H](C)c4cn([C@H]5COC[C@H]5O)nn4)[C@@H]3CC[C@@H]2C1=O |  | -9.43% [at 11.4 µM] |
| C=C[C@@]1(C)CC(=O)[C@@]2(O)[C@@]3(C)[C@H](O)CCC(C)(C)[C@@H]3[C@H](O)[C@H](OC(C)=O)[C@]2(C)O1 | inactive |  |
| Cn1c(=O)c2nc(-c3ccccc3)oc2c2ccccc21 | 0.398 µM (active) |  |
| COc1cc(C2C(C#N)=C(N)OC3=C2C(=O)CCC3)cc(OC)c1OC(=O)N1CCOCC1 (stereo not given) | inactive |  |
| CCN(CC)CCOC(=O)c1c(C)n(C)c2ccc(OC)cc12 | 1.41 µM (active) |  |
| C[N+](C)(C)CCCCCNCC12CC3CC(CC(C3)C1)C2 | inactive |  |
| Cc1oc(-c2ccccc2Cl)nc1CSCC(=O)NC1CC1 | 15.8 µM (active) |  |
| COc1ccc(S(=O)(=O)N(C)CC(=O)NCc2ccco2)cc1 | inactive |  |
| COCC(=O)N1CCC2(CCCN(C(=O)Nc3ccccc3)C2)CC1 | inactive |  |
| CCCCN1C(=O)CCC(C(=O)O)C1c1ccccc1 (stereo not given) | inactive |  |

| Compound | AC50 | activity, negative = inhibition |
| --- | --- | --- |
| C#CCCCO/N=C1/[C@H]2O[C@@H]2[C@@H](O)[C@H]2[C@H]1CCn1c(=O)n(C)c(=O)n12 |  | -0.0514% [at 11.4 µM] |
| COCC(=O)N1CCC2(CC1)CN(C(=O)Nc1ccc(OC)cc1)C2 | inactive |  |
| COc1ccccc1CNc1ncncc1-c1ccc2c(c1)OCO2 | 0.158 µM (active) |  |
| COc1ncc2nc(C)c(=O)n(CCc3ccccc3)c2n1 | 2 µM (active) |  |
| C[C@@H]1CC[C@@H]2C(=O)N3[C@@H](CC[C@@H](C)[C@@H]3c3ccc(-c4ccco4)cc3)C(=O)N2[C@H]1c1ccc(-c2ccco2)cc1 |  | -4.34% [at 11.4 µM] |
| COC(=O)c1[nH]c2cc(OC)ccc2c1NC(=O)CCN1CCSCC1 | 1.41 µM (active) |  |
| Cn1c(=O)c2[nH]c(-c3ccc(S(=O)(=O)O)cc3)nc2n(C)c1=O | inactive |  |
| Cc1ccc(NC(=S)N2CCN(C3CCCCC3)CC2)cc1 | inactive |  |
| Cc1cc(=O)[nH]c(-n2[nH]c3c(c2=O)CCCC3)n1 | inactive |  |
| CN1CCN(c2ccnc(-c3ccc(N(C)C)cc3)n2)CC1 | 0.794 µM (active) |  |
| COc1ccccc1-c1cncnc1NCc1cccc(C)c1 | 5.01 µM (active) |  |
| Clc1ccc(Cc2nc(-c3cccnc3)no2)cc1 | 1 µM (active) |  |
| COC(=O)N1CCC2(CC1)CCN(c1ccccc1)CC2 | inactive |  |
| COc1ccc(-c2nnc(-c3ccc(OCC(C)C)cc3)o2)cc1 | inactive |  |
| Cc1[nH]c2c(C)cccc2c1CCNC(=O)c1ccc2c(c1[N+](=O)[O-])C(=O)c1ccccc1C2=O | inactive |  |
| Cc1ccccc1N1C(=O)c2cc(S(N)(=O)=O)c(Cl)cc2N[C@H]1C |  | 0.243% [at 25.6 µM] |
| Cc1ccccc1Oc1ncnc2sccc12 | 12.6 µM (active) |  |
| Cc1noc(C)c1-c1nccc(N2CCN(C)CC2)n1 | 2 µM (active) |  |
| CN1CCN(S(=O)(=O)c2ccc3[nH]cc(C(=O)O)c(=O)c3c2)CC1 | inactive |  |
| CCCC(O)(CCC)C(=O)NN1CCCCC1 | inactive |  |
| COc1ccc(CCCC(=O)NC2CCCCC2)cc1 | 25.1 µM (active) |  |
| O=c1[nH][nH]c(C(F)(F)F)c1C=Nc1ccccc1 | 4.47 µM (active) |  |
| COc1ccccc1CN1CCCC2(CCN(C(=O)c3ccco3)CC2)C1 | inactive |  |

| Compound | AC50 | activity, negative = inhibition |
| --- | --- | --- |
| O=c1c(-c2ccc(F)cc2)nc2cnc(N3CCNCC3)nc2n1Cc1ccc(F)cc1 | 15.8 µM (active) |  |
| CN1C[C@H](c2ccccc2)C(O)([C@]2(c3ccccc3)CN(C)C[C@@H](c3ccccc3)C2=O)[C@H](c2ccccc2)C1 (stereo not given in full) |  | -5.45% [at 11.4 µM] |
| CSC(N)=NCCC[C@@H](N)C(=O)O | inactive |  |
| CCCCCCCNS(=O)(=O)c1cccc2c(Cl)cccc12 | 6.31 µM (active) |  |
| c1ccc(CNc2ccnc(-c3cccnc3)n2)cc1 | 0.251 µM (active) |  |
| O=S(=O)(/N=C(/Nc1ccccn1)c1ccccc1)c1ccc(Cl)cc1 | 14.1 µM (active) |  |
| Cc1cc(C)n(C(=O)c2cc3ccccc3c(=O)o2)n1 | 7.08 µM (active) |  |
| COC(=O)c1cnn(C(=O)c2ccccc2Br)c1N | 8.91 µM (active) |  |
| C=C(C)[C@@H]1CC=C(C(=O)O)CC1 | inactive |  |
| CCSc1c(C(=O)NC)ccc2c1C(=O)c1ccccc1C2=O | 0.316 µM (active) |  |
| O=C(NCCO[N+](=O)[O-])c1cccnc1 | inactive |  |
| Nc1ccc(Sc2cnn(-c3ccccc3)c(=O)c2Cl)cc1 | 5.01 µM (active) |  |
| Cc1ccccc1CSc1nnc(-c2cccs2)n1Cc1ccco1 | 4.47 µM (active) |  |
| CSc1ccc2c(c1)N(CC[C@H]1CCCCN1C)c1ccccc1S2 | 7.94 µM (active) |  |
| O=C(NNC(=S)NC(=O)c1cccnc1)c1ccccc1 | inactive |  |
| N#Cc1cccc(C(c2nnnn2C2CCCC2)N2CCCCCC2)c1 (stereo not given) | inactive |  |
| COc1ccccc1NC(=S)NNC(=O)c1c(Cl)c(C)nn1C | inactive |  |
| O=C(c1cnccn1)N1CCC2(CCCN(c3ccccc3)C2)CC1 | inactive |  |
| CC(c1ccccc1C(O)c1ccccc1)N(C)C (stereo not given) | inactive |  |
| O=C(NCCN1CCCCC1)c1ccc(I)cc1 | 25.1 µM (active) |  |
| Cc1cc2ccccn2c1C(=O)c1ccc(Cl)cc1 | 3.16 µM (active) |  |
| COc1cccc(Nc2ncc3nc(C)c(=O)n(Cc4cccs4)c3n2)c1 | 2.51 µM (active) |  |
| COc1ccc(C(=O)Nc2scc(-c3ccc(Cl)cc3Cl)c2C(N)=O)cc1 | 0.447 µM (active) |  |

| Compound | AC50 | activity, negative = inhibition |
| --- | --- | --- |
| Cn1c(=O)c(-c2cccs2)nc2cnc(N3CCNCC3)nc21 | 10 µM (active) |  |
| O=C(N/N=C/c1ccco1)/C(=C/c1cccc([N+](=O)[O-])c1)NC(=O)c1ccccc1 | inactive |  |
| Cc1ccc(C)c(N2CCN(C(=O)C3CCN(S(=O)(=O)c4cccc5nsnc45)CC3)CC2)c1 | inactive |  |
| Nc1ccc(N=Nc2c(S(=O)(=O)O)cc3ccccc3c2S(=O)(=O)O)cc1 |  | -20.9% [at 2.29 µM] |
| Cc1ccc(S(=O)(=O)NC(=O)OC23COCN2COC3)cc1 |  | 7.51% [at 11.4 µM] |
| CCOC(=O)CCN1C(=O)[C@H]2[C@H]3[C@H](O)[C@H](O)C/C(=N/OCc4ccccc4)[C@H]3CC[C@@H]2C1=O |  | -13.8% [at 11.4 µM] |
| NC(=NCCC[C@H](N)C(=O)O)NO | inactive |  |
| COc1ccccc1CCn1c(=O)c(-c2cc(F)cc(F)c2)nc2cncnc21 | 1.58 µM (active) |  |
| CC(C)C(NS(=O)(=O)c1cccs1)C(=O)NCCN1CCN(c2ccccc2)CC1 (stereo not given) | inactive |  |
| C1CCc2nnnn2CC1 |  | -4.71% [at 25.6 µM] |
| Cc1noc(C)c1C(=O)N1CCC2(CC1)CN(C(=O)Nc1cccc(F)c1)C2 | inactive |  |
| CC(C)=CCC/C(C)=C/CO/N=C1/C[C@@H](O)[C@@H](O)[C@@H]2[C@@H]3C(=O)N(C4CCCCC4)C(=O)[C@H]3CC[C@H]12 |  | -2.85% [at 11.4 µM] |
| Cc1ccc(C)c(NC(=O)Cn2nnc(C(=O)Nc3c(C)cccc3C)c2N)c1 | inactive |  |
| Cc1cc(O)c(/C=N/Nc2cccc(Cl)c2)c(=O)o1 | 2.24 µM (active) |  |
| CCCSc1nnc2n(N)c(=O)c3ccccc3n12 | 4.47 µM (active) |  |
| COC(=O)[C@@]1(Cc2ccc(F)cc2)[C@H]2c3cc(C(=O)N(C)C)n(Cc4ccc(C)o4)c3C[C@H]2CN1C(=O)c1ccccc1 | inactive |  |
| COC(=O)N1CCC2(CC1)CN(C(=O)Nc1ccccc1)C2 | inactive |  |
| COc1ccccc1-c1cncnc1NCCc1cnc[nH]1 | 1.26 µM (active) |  |
| COc1cccc(C=NC=Nc2cccc(OC)c2)c1 | 1 µM (active) |  |
| COc1cc2c(cc1OC)CN(C(=S)Nc1ccccc1)CC2 | 12.6 µM (active) |  |
| CC1=NN(c2ccc(C)cc2C)C(=O)C1C(c1ccccc1)C1C(=O)N(c2ccc(C)cc2C)N=C1C (stereo not given) | inactive |  |
